Where “and” joins values, the source holds several entries; their conditions need not be identical. Identical values can stand only once. Inconclusive results are not listed. Calls of active or inactive are those of the source. Unless noted, calls come from the whole dose curve.

Assay [1] in a line: Validation of Assay for Modulators of Lamin A Splicing (AID 1459; active = well fitted curve in the direction sought with a large enough effect in the signal ratio; the % refers to the signal ratio;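 note: cells exposed to compound for two days before reading; 0% is about no effect; ratio rise marks activators and ratio drop marks inhibitors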). Particulars: Lamin A splicing dual RFP/GFP fluorescence reporter; series mostly up to 9.22 µM. In a few lines:
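HeLa S3 lamin A-EGFP/DsRed2 stable clone, 600 cells/well, Opti-MEM 2% FBS; compounds by pin tool; 48 hrs, 37 °C/5% CO2; Acumen 488 nm scan, objects 10-100 um; GFP/RFP intensity ratio.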

Assay [2] is described as follows: qHTS Assay for Lipid Storage Modulators (AID 1519). For activity change, negative = inhibition: % is set by controls: 0 for no effect and ±100 for the full control effect. Particulars: Drosophila S3 cells, BODIPY lipid droplet/cell ratio, laser cytometry, cells loaded with oleic acid. The gist of the method: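 Cells seeded at 5,000 per well were treated with compounds over a concentration series and loaded with oleic acid (400 uM, as added). Lipid droplet fluorescence (488 nm excitation, 500-530 nm channel) was read by laser-scanning cytometry and normalized to 20 uM Triacsin C.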
In general terms: Quantitative high-throughput screening tests each substance at several concentrations.

For assay [3], the target named is DNA repair nuclease/redox regulator APEX1 (Homo sapiens) (UniProt P27695). The assay is described as follows: qHTS Validation Assay for Inhibitors of the Human Apurinic/apyrimidinic Endonuclease 1 (APE1) (AID 1705; active = well fitted curve in the direction sought with a large enough effect; an effect the other way counts as inactive or inconclusive; note: potency is the fitted concentration of half-maximal effect;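 for activity change, negative = inhibition: TAMRA fluorescence gain over two minutes as APE1 cuts a quenched THF abasic duplex; % is set by controls: 0 for no effect and ±100 for the full control effect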). Particulars: purified APE1 endonuclease activity, fluorescence, titration; series mostly up to 57.1 µM. In a few lines: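 qHTS, 1536-well. APE1 + cpd 15 min RT → 50 nM TAMRA/BHQ-2 THF-abasic dsDNA substrate → kinetic fluorescence, 3 reads/60 s; delta(read3−read1) = reaction progress. No-enzyme buffer = negative control.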

The target of assay [4] is Alpha-galactosidase A (Homo sapiens) (UniProt P06280). The assay is described as follows: Counterscreen for Glucocerebrosidase Inhibitors: qHTS Assay for Human alpha-Galactosidase at pH 4.5 (AID 992; active = well fitted curve in the direction sought with a large enough effect; an effect the other way counts as inactive or inconclusive; note: 0% is about no effect). Particulars: purified enzyme, fluorogenic substrate; series mostly up to 76.9 µM. In a few lines:
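Each compound is preincubated briefly with 2 nM enzyme before substrate addition (80 uM); plates then sit 20 min at ambient temperature, are quenched with 1M NaOH/1M glycine, and read fluorometrically.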

Assay [5] concerns the target alpha-glucosidase (Oryza sativa, rice) (UniProt Q653V4). Nature of the assay: Counterscreen for Glucocerebrosidase Inhibitors: qHTS Assay for Rice alpha-Glucosidase at pH 5.0 (AID 997; active = well fitted curve in the direction sought with a large enough effect; an effect the other way counts as inactive or inconclusive;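 note: 0% = full activity with enzyme and -100% = basal without enzyme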). To be noted: rice alpha-glucosidase enzyme activity; series mostly up to 76.9 µM. The gist of the method:
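Endpoint fluorogenic assay at pH 5.0: compounds (0.7 nM to 77 uM) titrated against 4 nM rice enzyme and 400 uM 4-MU-alpha-glucoside for 20 min at room temperature; NaOH/glycine stop, read ex 365/em 440 nm, Hill-fitted AC50.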
(A counterscreen serves to expose hits that act by an unwanted route or on another target.)

The mark [6] stands for this setting: measured here: cell count channel max response.
The mark [7] stands for this setting: measured here: lipid channel max response.

Sequence of DNA repair nuclease/redox regulator APEX1 (Homo sapiens) (P27695 whole entry, looked up): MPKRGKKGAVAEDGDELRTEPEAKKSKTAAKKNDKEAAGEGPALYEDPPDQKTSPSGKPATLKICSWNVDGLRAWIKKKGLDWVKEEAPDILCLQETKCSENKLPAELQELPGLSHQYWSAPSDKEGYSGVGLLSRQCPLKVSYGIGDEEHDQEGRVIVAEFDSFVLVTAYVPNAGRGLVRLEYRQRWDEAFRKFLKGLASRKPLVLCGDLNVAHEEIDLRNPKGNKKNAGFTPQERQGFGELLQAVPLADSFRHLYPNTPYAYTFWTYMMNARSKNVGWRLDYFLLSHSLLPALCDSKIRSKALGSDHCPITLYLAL
Sequence of Alpha-galactosidase A (Homo sapiens) (P06280 whole entry, looked up): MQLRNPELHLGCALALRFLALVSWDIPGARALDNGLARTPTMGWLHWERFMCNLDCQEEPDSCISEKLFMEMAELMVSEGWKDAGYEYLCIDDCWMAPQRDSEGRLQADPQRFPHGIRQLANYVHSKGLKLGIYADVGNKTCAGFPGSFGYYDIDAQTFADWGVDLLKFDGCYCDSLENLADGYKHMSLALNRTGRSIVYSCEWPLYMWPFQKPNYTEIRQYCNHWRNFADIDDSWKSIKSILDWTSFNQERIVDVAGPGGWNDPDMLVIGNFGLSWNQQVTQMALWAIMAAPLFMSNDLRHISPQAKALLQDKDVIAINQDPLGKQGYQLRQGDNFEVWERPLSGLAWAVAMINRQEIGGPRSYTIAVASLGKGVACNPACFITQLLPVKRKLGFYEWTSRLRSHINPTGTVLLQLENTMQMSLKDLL

On to `COc1cc2nc(N3CCN(C(=O)C4CCCO4)CC3)nc(N)c2cc1OC` (stereo not drawn), for which the molecule was called inactive in assay [1]. In addition, the activity change, negative = inhibition in assay [2] (at 57.5 µM (top of the series)) is 0.288% (inactive). The max response was -1.5% in assay [2] (setting [6]) and -3.7% in assay [2] (setting [7]). For the same molecule, the Potency result in assay [3] was “inactive”.

Take `O=C(CCc1ccc(O)cc1)c1c(O)cc(O)cc1O`: the molecule was classed as inactive in assay [4], in assay [5] and in assay [1]. The activity change, negative = inhibition in assay [2] (at 57.5 µM (top of the series)) was 10.4% (inactive). The results for the max response in assay [2] (setting [6]) and in assay [2] (setting [7]) were 5.8% and 18.1%, respectively. For the same molecule, in assay [3], the Potency entry is “inactive”.

For the molecule `CN1C(C(=O)Nc2ccccn2)=C(O)c2sccc2S1(=O)=O`, the activity change, negative = inhibition in assay [2] (at 25.7 µM (top of the series)) was -0.44% (inactive). Moreover, the max response in assay [2] (setting [6]) was -5.92%; in assay [2] (setting [7]), -4.62%.

Turning to `Nc1nc(Cl)nc2c1ncn2[C@H]1C[C@H](O)[C@@H](CO)O1`, in assay [2] (at 57.5 µM (top of the series)), the activity change, negative = inhibition is -3.99% (inactive). For the same molecule, the max response in assay [2] (setting [6]) is -0.0923%; in assay [2] (setting [7]), -3.39%.

Consider `CN(C)CCCC1(c2ccc(F)cc2)OCc2cc(C#N)ccc21` (stereo not drawn), for which, in assay [1], the outcome was inactive. Moreover, in assay [2] (at 57.5 µM (top of the series)), the activity change, negative = inhibition was 0.497% (inactive). Also, the max response was -10.6% in assay [2] (setting [6]) and -12.9% in assay [2] (setting [7]). Moreover, the Potency entry in assay [3] is “inactive”.

Take `Cc1cc2cc3c(C)cc(=O)oc3c(C)c2o1`: the activity change, negative = inhibition in assay [2] (at 25.7 µM (top of the series)) is -0.305% (inactive). For the same molecule, the figures for the max response in assay [2] (setting [6]) and in assay [2] (setting [7]) were -4.86% and -6.06%, respectively.

For `Cc1nc2n(c(=O)c1CCN1CCC(c3noc4cc(F)ccc34)CC1)CCCC2`, the molecule was called inactive in assay [4], in assay [5] and in assay [1]. Besides, the activity change, negative = inhibition in assay [2] (at 25.7 µM (top of the series)) was -3.92% (inactive); in assay [2] (at 57.5 µM (top of the series)), 0.755% (inactive). Also, the max response in assay [2] (setting [6]) is -8.38% and -35%; in assay [2] (setting [7]), -11.2% and -35%. Besides, the Potency result in assay [3] is “inactive”.

In the case of `CC1(C)C(=O)N(CCN2CCC(C(=O)c3ccc(F)cc3)CC2)c2ccccc21`, the result in assay [4], in assay [5] and in assay [1] was inactive. Also, in assay [3], the Potency entry is “inactive”.

Regarding `CCCOc1ccc2nc(NC(=O)OC)[nH]c2c1`, the activity change, negative = inhibition in assay [2] (at 57.5 µM (top of the series)) was 5.26% (inactive). Besides, the figures for the max response in assay [2] (setting [6]) and in assay [2] (setting [7]) were 3.19% and 11.6%, respectively.

As to `O=c1oc2cc(O)ccc2s1`, the activity change, negative = inhibition in assay [2] (at 57.5 µM (top of the series)) was 5.97% (inactive). The max response came out at 14.5% in assay [2] (setting [6]) and 23.2% in assay [2] (setting [7]).

Consider `O=C(NCC1CCCCN1)c1cc(OCC(F)(F)F)ccc1OCC(F)(F)F` (stereo not drawn), for which the outcome in assay [1] was inactive. The Potency entry in assay [3] was “inactive”.

For `Nc1nc(OCc2ccccc2)c2[nH]cnc2n1`, the call in assay [4], in assay [5] and in assay [1] was inactive. Also, the Potency result in assay [3] is “inactive”.

In the case of `CCC1=C(C)CN(C(=O)NCCc2ccc(S(=O)(=O)NC(=O)NC3CCC(C)CC3)cc2)C1=O` (stereo not drawn), the activity change, negative = inhibition in assay [2] (at 25.7 µM (top of the series)) was -0.769% (inactive). The results for the max response in assay [2] (setting [6]) and in assay [2] (setting [7]) were -5.01% and -5.89%, respectively.

For `S=c1nc[nH]c2nc[nH]c12`, the activity change, negative = inhibition in assay [2] (at 57.5 µM (top of the series)) was 2.17% (inactive). Moreover, the results for the max response in assay [2] (setting [6]) and in assay [2] (setting [7]) were 9.84% and 14.8%, respectively.

Take `O=C1c2c(O)cc(O)cc2OC(c2ccc(O)c(O)c2)C1O` (stereo not drawn): the molecule was called inactive in assay [1]. In assay [2] (at 57.5 µM (top of the series)), the activity change, negative = inhibition is 0.956% (inactive). For the same molecule, the max response in assay [2] (setting [6]) came out at 37.7%; in assay [2] (setting [7]), 36.5%. The Potency entry in assay [3] was “inactive”.

As for `O=C1c2ccccc2-c2n[nH]c3cccc1c23`, the outcome in assay [4], in assay [5] and in assay [1] was inactive. Besides, the activity change, negative = inhibition in assay [2] (at 57.5 µM (top of the series)) was 2.36% (inactive). Besides, the max response in assay [2] (setting [6]) is -6.85%; in assay [2] (setting [7]) it was -4.08%.

Turning to `Cc1cc(=O)oc2cc(O)ccc12`, in assay [2] (at 25.7 µM (top of the series)), the activity change, negative = inhibition was 0.949% (inactive). The values for the max response in assay [2] (setting [6]) and in assay [2] (setting [7]) were -7.84% and -11.2%, respectively.

Take `C[C@@H](N)C1CCC(C(=O)Nc2ccncc2)CC1` (stereo partly drawn): the molecule was called inactive in assay [1]. Moreover, in assay [2] (at 57.5 µM (top of the series)), the activity change, negative = inhibition is 2.12% (inactive). In addition, the values for the max response in assay [2] (setting [6]) and in assay [2] (setting [7]) were -4.26% and -0.634%, respectively. Further, the Potency result in assay [3] was “inactive”.

`O=c1c(O)c(-c2cc(O)c(O)c(O)c2)oc2cc(O)cc(O)c12`: the result in assay [4], in assay [5] and in assay [1] was inactive. Besides, the activity change, negative = inhibition in assay [2] (at 25.7 µM (top of the series)) is 2.34% (inactive); in assay [2] (at 57.5 µM (top of the series)) it was 14.6% (inactive) and -3.22% (inactive). Also, the max response in assay [2] (setting [6]) is -7.21% and 17.3% and -40.9%; in assay [2] (setting [7]), -2.79% and 29.1% and -42.9%. In addition, in assay [3], the Potency is 355 nM (active).

As for `COc1cc(OC)c(C(=O)CCCN2CCCC2)c(OC)c1`, the activity change, negative = inhibition in assay [2] (at 25.7 µM (top of the series)) is -0.942% (inactive). For the same molecule, the results for the max response in assay [2] (setting [6]) and in assay [2] (setting [7]) were -9.33% and -9.82%, respectively.

`CC(=O)N1CCN(c2ccc(OC[C@H]3CO[C@](Cn4ccnc4)(c4ccc(Cl)cc4Cl)O3)cc2)CC1`: the molecule was called inactive in assay [4], in assay [5] and in assay [1]. Moreover, the Potency entry in assay [3] is “inactive”.

With `O=C(O)c1cn(-c2ccc(F)cc2)c2cc(N3CCNCC3)c(F)cc2c1=O`, the activity change, negative = inhibition in assay [2] (at 57.5 µM (top of the series)) was 4.61% (inactive). Moreover, the results for the max response in assay [2] (setting [6]) and in assay [2] (setting [7]) were 14.8% and 20.1%, respectively.

Take `N=C(N=C(N)N)N1CCOCC1`: the activity change, negative = inhibition in assay [2] (at 25.7 µM (top of the series)) is -1.12% (inactive). In addition, the max response came out at 14.2% in assay [2] (setting [6]) and 12.8% in assay [2] (setting [7]).

For `CN(C)CCc1c[nH]c2ccc(Cn3cncn3)cc12`, the activity change, negative = inhibition in assay [2] (at 57.5 µM (top of the series)) is 3.43% (inactive). In addition, the max response worked out at 14.1% in assay [2] (setting [6]) and 22% in assay [2] (setting [7]).

On to `O=C(NC(Cc1cc(=O)[nH]c2ccccc12)C(=O)O)c1ccc(Cl)cc1` (stereo not drawn), for which the activity change, negative = inhibition in assay [2] (at 57.5 µM (top of the series)) is 11.1% (inactive). The max response in assay [2] (setting [6]) was found to be 17.3%; in assay [2] (setting [7]), 35%.

As for `Cc1ccc(S(=O)(=O)NC(=O)NN2CC3CCCC3C2)cc1` (stereo not drawn), the activity change, negative = inhibition in assay [2] (at 57.5 µM (top of the series)) was 1.76% (inactive) and 2.62% (inactive). Further, the max response is 7.98% and 20.6% in assay [2] (setting [6]); 13.4% and 23.5% in assay [2] (setting [7]).

With `Cc1cccc(C#Cc2ccccc2)n1`, the result in assay [4], in assay [5] and in assay [1] was inactive. In assay [2] (at 57.5 µM (top of the series)), the activity change, negative = inhibition was 0.257% (inactive). For the same molecule, the values for the max response in assay [2] (setting [6]) and in assay [2] (setting [7]) were -2.56% and -2.47%, respectively. Moreover, the Potency entry in assay [3] was “inactive”.

`CCCCc1ccc2nc(NC(=O)OC)[nH]c2c1`: in assay [2] (at 25.7 µM (top of the series)), the activity change, negative = inhibition is 1.84% (inactive). In addition, the max response in assay [2] (setting [6]) was -4.18%; in assay [2] (setting [7]), -2.48%.

Turning to `CCN(CCO)CCCC(C)Nc1ccnc2cc(Cl)ccc12` (stereo not drawn), the activity change, negative = inhibition in assay [2] (at 57.5 µM (top of the series)) was 5.88% (inactive). In addition, the max response was 13.5% in assay [2] (setting [6]) and 23.6% in assay [2] (setting [7]).

The values are drawn from PubChem BioAssay (NCATS).
